Key:
Experiment in all cases: PBM binding z-score (relative to random genomic background probes); higher = stronger binding; sequences stand for … in GC…GCGATTGACAGCGTAGAATGAAGG
[1] = system: FXR:RXRa (NR concentration 270 nM, RXRa partner concentration 90 nM)
Procedure, shortened: (§1)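 Custom Agilent 4×180K protein-binding microarrays carried double-stranded probes. Their 34-nt variable regions held direct-repeat seeds, single-nucleotide variants, half-site ablations and random human genomic background sequences. Arrays were incubated 1 h with ligand-free nuclear receptor dimers in PBS pH 7.4, 2% milk, 0.02% Triton X-100, 1 mM DTT, 0.2 mg/mL BSA and 0.4 mg/ml salmon testes DNA. Antibodies against each partner (one per run) detected binding, and scanned fluorescence was regression-normalized. Binding z-scores use random background probes as reference.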

[2] = system: LXRa:RXRa (NR concentration 270 nM, RXRa partner concentration 90 nM)
Procedure, shortened: as §1

[3] = system: LXRa homodimer (NR concentration 270 nM)
Procedure, shortened: as §1

[4] = system: LXRb:RXRa (NR concentration 270 nM, RXRa partner concentration 90 nM)
Procedure, shortened: as §1

[5] = system: LXRb homodimer (NR concentration 270 nM)
Procedure, shortened: as §1

[6] = system: PPARa:RXRa (NR concentration 270 nM, RXRa partner concentration 90 nM)
Procedure, shortened: as §1

[7] = system: PPARg:RXRa (NR concentration 180 nM, RXRa partner concentration 90 nM)
Procedure, shortened: as §1

[8] = system: PPARg:RXRa 270nM:90nM, anti-RXR (NR concentration 270 nM, RXRa partner concentration 90 nM)
Procedure, shortened: as §1

[9] = system: PPARg:RXRa 30nM:10nM, anti-RXR (NR concentration 30 nM, RXRa partner concentration 10 nM)
Procedure, shortened: as §1

[10] = system: PPARg:RXRa 90nM:30nM, anti-RXR (NR concentration 90 nM, RXRa partner concentration 30 nM)
Procedure, shortened: as §1

[11] = system: PPARg:RXRa DBDmut IVT, anti-RXR (DBD mutation: RXRa K156A/R161A, NR concentration 270 nM, RXRa partner concentration 90 nM)
Procedure, shortened: as §1

[12] = system: PPARg:RXRa IVT, anti-PPARg (NR concentration 270 nM, RXRa partner concentration 90 nM)
Procedure, shortened: as §1

[13] = system: PPARg DBDmut:RXRa IVT, anti-PPARg (DBD mutation: PPARg1 K132A/R137A, NR concentration 270 nM, RXRa partner concentration 90 nM)
Procedure, shortened: as §1

[14] = system: PPARg DBDmut IVT, anti-PPARg (DBD mutation: PPARg1 K132A/R137A, NR concentration 270 nM)
Procedure, shortened: as §1

[15] = system: PPARg homodimer (NR concentration 180 nM)
Procedure, shortened: as §1

[16] = system: PXR homodimer (NR concentration 270 nM)
Procedure, shortened: as §1

[17] = system: RARa:RXR (NR concentration 270 nM, RXRa partner concentration 90 nM)
Procedure, shortened: as §1

[18] = system: RARa homodimer (NR concentration 270 nM)
Procedure, shortened: as §1

[19] = system: RARb:RXRa (NR concentration 270 nM, RXRa partner concentration 90 nM)
Procedure, shortened: as §1

| Sequence | PBM binding z-score [1] | PBM binding z-score [2] | PBM binding z-score [3] | PBM binding z-score [4] | PBM binding z-score [5] | PBM binding z-score [6] | PBM binding z-score [7] | PBM binding z-score [8] | PBM binding z-score [9] | PBM binding z-score [10] | PBM binding z-score [11] | PBM binding z-score [12] | PBM binding z-score [13] | PBM binding z-score [14] | PBM binding z-score [15] | PBM binding z-score [16] | PBM binding z-score [17] | PBM binding z-score [18] | PBM binding z-score [19] |
| --- | --- | --- | --- | --- | --- | --- | --- | --- | --- | --- | --- | --- | --- | --- | --- | --- | --- | --- | --- |
| GCTCGGGGGACAAGGTCAGAGCTTTGTCCGTAGA | 3.46 | 3.46 | 0.143 | 3.96 | 4.29 | 4.25 | 3.61 | 4.54 | 1.72 | 3.56 | 2.28 | 3.25 | 1.23 | 1.71 | 1.58 | 0.127 | 3.59 | -0.41 | 3.92 |
| CCTAGTTGGTCAGGAGGTCACATACCGGATATGA | 3.32 | 3.13 | 1.66 | 3.16 | 0.594 | 3.7 | 3.11 | 3.14 | 1.32 | 2.95 | 1.64 | 3.39 | 0.476 | 0.388 | 2.7 | 1.16 | 3.9 | 2.01 | 3.37 |
| AATACAGGGTCATTAGGCCAGAGTAGGTACGAAT | 7.31 | 5.48 | 2.17 | 4.27 | 1.52 | 5.58 | 6.71 | 5.91 | 2.62 | 4.89 | 3.37 | 4.54 | 1.38 | 0.677 | 2.55 | 0.493 | 4.48 | 1.06 | 4.04 |
| CCTTACGGGTCACTCTAGGTTATAGCATCGGAGT | 5.09 | 7.69 | 1.83 | 5.58 | 0.329 | 4.68 | 3.33 | 3.69 | 1.3 | 2.76 | 3.21 | 3.69 | 0.202 | -0.339 | 1.82 | 0.568 | 3.43 | 0.346 | 3.68 |
| ATATGTAGGTTACATCCGGGTCATTCTGGCTATG | 2.03 | 3.94 | 1.66 | 3.12 | 0.83 | 4.43 | 6.19 | 4.83 | 2.69 | 3.95 | 7.39 | 7.49 | 2.61 | 2.66 | 1.91 | 0.712 | 3.04 | 0.96 | 2.21 |
| ATCGAAAGGTCGTCGAGGTGAGTATACACCGTTT | 4.79 | 4.28 | 0.169 | 3.19 | 0.543 | 4.87 | 3.07 | 3.97 | 1.22 | 2.66 | 0.528 | 2.3 | 0.899 | 0.213 | 1.6 | 1.15 | 3.81 | 0.174 | 3.89 |
| ATATGTAGGATATCGGGTCATTCAGTTTGCGCAT | 1.64 | 1.98 | 0.589 | 2.02 | 0.577 | 3.05 | 2.36 | 2.9 | 1.16 | 2.09 | 3.29 | 4.09 | 1.47 | 1.41 | 1.07 | 4.53 | 2.53 | 1.03 | 1.66 |
| CTCGAAAGGTCGTGCTCAGGTGAGTATGCCAAAC | 4.94 | 4.15 | 0.0245 | 3.2 | -0.0304 | 4.79 | 2.57 | 3.95 | 1.25 | 2.67 | 1.24 | 1.96 | 0.261 | 0.173 | 1.39 | 0.126 | 4.18 | 0.00788 | 3.83 |
| TCTCGGAGGACACGAAAGGTGAGAGCTCGACATC | 0.988 | 0.364 | -0.458 | -0.112 | -0.994 | 1.22 | 0.346 | 1.01 | 2.1 | 1.25 | 1.27 | 0.956 | -0.191 | -0.811 | 0.673 | -0.496 | 1.05 | -0.329 | 2.26 |
| TCTTATAGATCAATAGAGGTTAAGAAAGTGCGCT | 1.14 | 4.21 | 0.848 | 2 | 0.0677 | 1.92 | 0.685 | 2.02 | 3.21 | 2.51 | 1.88 | 0.653 | 0.623 | 0.528 | 1.11 | 0.488 | 1.99 | 0.901 | 1.03 |
| CGTCAACGTTCAACTAAGGTAACGTAAAGCACGC | 0.828 | 0.246 | 0.102 | 0.277 | 0.346 | 0.566 | 0.682 | 0.178 | -0.166 | -0.0957 | -0.0681 | 0.225 | 0.181 | -0.155 | 0.349 | -0.0969 | 2.07 | 0.331 | 0.991 |
| CCTACTGGGCCAAAGGTCTTTGATTCCAATGCTC | -0.409 | -0.406 | -0.413 | 0.232 | -0.841 | 4.15 | 8.96 | 8.59 | 7.74 | 9.9 | 5.05 | 5.18 | 0.12 | -0.165 | 0.366 | -0.504 | 0.354 | -0.497 | 0.448 |
| CCTTACGGGTCAAGGTTATCGCACGGGTGGTACG | 6.04 | 3.62 | 0.367 | 2.95 | 0.18 | 5.07 | 4.85 | 5.31 | 2.29 | 3.7 | 2.42 | 3.71 | 0.643 | -0.085 | 2.19 | 0.106 | 4.53 | 0.512 | 4.2 |
| TTACCAAGGTCAGCTGAGGTCGTTGATCCAACTC | 6.04 | 5.5 | 2.43 | 4.31 | 0.419 | 4.83 | 3.85 | 4.1 | 1.27 | 2.92 | 2.24 | 3.75 | 0.41 | 0.114 | 1.8 | 3.87 | 4.4 | 0.314 | 5.06 |
| ATATGGAGGTTAGCTGGGGTCATTCAGACTAGGC | 5.58 | 6.45 | 4.02 | 5.67 | 1.51 | 5.04 | 3.15 | 3.77 | 1.68 | 2.72 | 2.62 | 2.93 | 1.36 | 1.19 | 2.73 | 5.39 | 5.62 | 1.8 | 3.66 |

Source: the supplement of paper PMC6555819
